Where “and” joins values, the source holds several entries; their conditions need not be identical. Identical values can stand only once. Inconclusive results are not listed. Calls of active or inactive are those of the source. Unless noted, the call rests on the fitted dose curve; in most records, active means well fitted curve in the direction sought with a large enough effect in the repeat runs; inconclusive means weak or mixed curves; inactive means no such curve, though single readings can be large; an effect the other way counts as inactive or inconclusive.
Assays:
[1] = qHTS assay to identify small molecule agonists of the hypoxia (HIF-1) signaling pathway - cell viability counter screen (AID 1224844; calls by dose curve; further: nearly all actives have a fitted effect of over 50% in size)
How it was run: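 ME-180 HRE-bla cells, 2,000/well, 0.5% dialyzed FBS; 5 hr settle, 17 hr compound at 37C/5% CO2; CCF4-AM reporter read first, then CellTiter-Glo luminescence after 30 min RT.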

[2] = qHTS assay to identify small molecule agonists of H2AX - cell viability counter screen (AID 1224847; calls by dose curve; further: top concentration of the series differs between compounds; nearly all actives have a fitted effect of over 30% in size)
How it was run: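 Viability of CHO-K1 (wild type) cells after 3 hr compound exposure was measured by CellTiter-Glo luminescence.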

[3] = qHTS RealTime-Glo MT Cell Viability Assay in HepG2 cells - 24 hour (AID 1224867); further: nearly all actives have a fitted effect of over 50% in size
How it was run: (§1)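 HepG2 suspension premixed with RealTime-Glo reagents is plated at 600 cells per well and left 5 h at 37 C/5% CO2. Compounds in DMSO then go in, and bioluminescence reflecting viable cell number is recorded over 40 h.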

[4] = qHTS RealTime-Glo MT Cell Viability Assay in HEK293 cells - 32 hour (AID 1224868); further: top concentration of the series differs between compounds; nearly all actives have a fitted effect of over 50% in size
How it was run: (§2)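 Reads taken at 0, 8, 16, 24, 32 and 40 h from the same wells. HEK293 cells (600/well) carried RealTime-Glo reagents from seeding, with compound added after a 5 h settle at 37 C.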

[5] = A CellTox Green Cytotoxicity Assay to monitor cytotoxicity in HEK293 cells - 0 hour (AID 1224869); further: nearly all actives have a fitted effect of over 50% in size
How it was run: (§3)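 Nonlytic real-time cytotoxicity: HEK293 + CellTox Green reagent plated, 5 h preincubation, pintool compound addition (23 nL in DMSO), 37 C for 40 h, fluorescence measured at successive time points.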

[6] = qHTS RealTime-Glo MT Cell Viability Assay in HepG2 cells - 40 hour (AID 1224870); further: nearly all actives have a fitted effect of over 50% in size
How it was run: (§4)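 HepG2 cells mixed with RealTime-Glo MT reagents (NanoLuc plus cell-permeant prosubstrate) were seeded at 600 cells/well, incubated 5 h at 37 C/5% CO2, then pinned with compounds in DMSO; nonlytic luminescence tracked viability during 40 h treatment.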

[7] = A CellTox Green Cytotoxicity Assay to monitor cytotoxicity in HEK293 cells - 40 hour (AID 1224871); further: nearly all actives have a fitted effect of over 45% in size
How it was run: as §3

[8] = qHTS RealTime-Glo MT Cell Viability Assay in HEK293 cells - 16 hour (AID 1224872)
How it was run: as §2

[9] = qHTS RealTime-Glo MT Cell Viability Assay in HepG2 cells - 8 hour (AID 1224873); further: nearly all actives have a fitted effect of over 55% in size
How it was run: as §4

[10] = qHTS RealTime-Glo MT Cell Viability Assay in HEK293 cells - 40 hour (AID 1224874); conditions: RealTime-Glo luminescence; max response: active compounds read low; further: nearly all actives have a fitted effect of over 50% in size
How it was run: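 Cells were seeded together with NanoLuc luciferase and a prosubstrate that viable cells reduce to a luciferase substrate. After a 5 h incubation at 37 C/5% CO2, compounds were added and luminescence was measured repeatedly during 40 h of treatment.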

[11] = A CellTox Green Cytotoxicity Assay to monitor cytotoxicity in HEK293 cells - 24 hour (AID 1224875); further: nearly all actives have a fitted effect of over 45% in size
How it was run: as §3

[12] = A CellTox Green Cytotoxicity Assay to monitor cytotoxicity in HepG2 cells - 16 hour (AID 1224876); further: nearly all actives have a fitted effect of over 45% in size
How it was run: (§5)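 Read-out is fluorescence of a cyanine dye excluded from live cells that stains DNA of dead HepG2 cells, with signal proportional to cytotoxicity. Plates were read at 0, 8, 16, 24, 32 and 40 h after compound addition.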

[13] = qHTS RealTime-Glo MT Cell Viability Assay in HepG2 cells - 32 hour (AID 1224877); further: nearly all actives have a fitted effect of over 55% in size
How it was run: as §1

[14] = A CellTox Green Cytotoxicity Assay to monitor cytotoxicity in HepG2 cells - 24 hour (AID 1224878); further: nearly all actives have a fitted effect of over 45% in size
How it was run: as §5

[15] = qHTS assay to identify small molecule agonists of the hypoxia (HIF-1) signaling pathway (AID 1224846; active means well fitted activation curve with a large enough effect in the signal ratio in the repeat runs, not every such curve was filed as active; the % refers to the signal ratio)
How it was run: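 Cell line: CellSensor HRE-bla ME-180; 2,000 cells/well; 0.5% dialyzed FBS; 5 h preincubation; DMSO compound pin transfer; 17 h, 37C, 5% CO2; CCF4-AM added; bla FRET signal scored for activation.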

[16] = A CellTox Green Cytotoxicity Assay to monitor cytotoxicity in HepG2 cells - 40 hour (AID 1224879); further: nearly all actives have a fitted effect of over 40% in size
How it was run: as §5

[17] = qHTS assay to identify small molecule agonists of H2AX (AID 1224845; active means well fitted activation curve with a large enough effect in the signal ratio in the repeat runs, not every such curve was filed as active; the % refers to the signal ratio)
How it was run: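 Wild-type CHO-K1 cells plated overnight, then exposed 3 hr at 37C to compounds at 15 concentrations (0.76% DMSO). Lysed, then HTRF anti-pH2AX(S139)-cryptate/anti-H2AX-d2 detection after 24 hr at room temperature; emissions 665 and 620 nm.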

[18] = qHTS assay to identify small molecule antagonists of the estrogen related receptor (ERR) signaling pathway from Tox21 library (AID 1224848); further: nearly all actives have a fitted effect of over 50% in size
How it was run: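 Screening used an ERR reporter line supplied by NTP, exposed for 18 h at 37 C to library compounds delivered in DMSO. Signal was luciferase luminescence developed with ONE-Glo at room temperature for 30 min.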

[19] = qHTS assay to identify small molecule agonists of the estrogen related receptor (ERR) signaling pathway from Tox21 library (AID 1224849; calls by dose curve; further: nearly all actives have a fitted effect of over 15% in size); conditions: ERR reporter cell line, ONE-Glo luciferase, 18 h; at 92.4 µM (top of the series) unless noted
How it was run: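 ERR cells, 6 h pre-incubation 37 C/5% CO2; cpd in DMSO pinned; 18 h 37 C; ONE-Glo added, 30 min RT; luminescence read. Agonist mode, qHTS.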
On the % scale 0 is the no-effect control and ±100 the full control effect.

CCNc1nc(Cl)nc(NC(C)(C)C)n1
inactive: Potency [1] | Potency [2] | Potency [3] | Potency [4] | outcome [5] | Potency [6] | Potency [7] | Potency [8] | outcome [9] | max response [10] -11% | Potency [11] | Potency [12] | Potency [13] | Potency [14]

N#CN
inactive: outcome [15] | Potency [2] | Potency [3] | Potency [4] | outcome [5] | Potency [6] | Potency [7] | outcome [9] | max response [10] 4.8% | Potency [11] | Potency [12] | Potency [13] | Potency [14] | Potency [16]

CC(C)C(C)(N)C#N (configuration not stated)
inactive: Potency [1] | outcome [15] | Potency [2] | Potency [3] | outcome [5] | Potency [6] | Potency [7] | Potency [8] | outcome [9] | max response [10] -5.83% | Potency [11] | Potency [12] | Potency [13] | Potency [14] | Potency [16]

CN(C)C1CCCCC1
inactive: outcome [17] | outcome [15] | Potency [2] | Potency [18] | Potency [3] | outcome [5] | Potency [6] | Potency [7] | outcome [9] | Potency [11] | Potency [12] | Potency [13] | Potency [14] | Potency [16]

COc1cc(CC(C)N)cc(OC)c1OC (configuration not stated)
inactive: Potency [1] | outcome [17] | Potency [2] | Potency [18] | activity change, positive = activation [19] 12.1% | Potency [3] | Potency [4] | outcome [5] | Potency [6] | Potency [7] | Potency [8] | outcome [9] | max response [10] -3.07% | Potency [11] | Potency [12] | Potency [13] | Potency [14] | Potency [16]

CCNP(=S)(OC)O/C(C)=C/C(=O)OC(C)C (configuration not stated)
inactive: Potency [1] | outcome [17] | outcome [15] | Potency [2] | Potency [3] | Potency [4] | outcome [5] | Potency [6] | Potency [7] | Potency [8] | outcome [9] | Potency [11] | Potency [12] | Potency [13] | Potency [14] | Potency [16]

OCC(Cl)CCl (configuration not stated)
inactive: Potency [1] | outcome [17] | Potency [2] | Potency [3] | Potency [4] | outcome [5] | Potency [6] | Potency [7] | Potency [8] | outcome [9] | max response [10] -0.453% | Potency [11] | Potency [12] | Potency [13] | Potency [14] | Potency [16]

CN=CNc1ccc(C)cc1C
inactive: Potency [1] | outcome [15] | Potency [2] | Potency [18] | activity change, positive = activation [19] 1.36% | Potency [3] | Potency [4] | outcome [5] | Potency [6] | Potency [7] | Potency [8] | outcome [9] | max response [10] 5.53% | Potency [11] | Potency [12] | Potency [13] | Potency [14] | Potency [16]

CCCC(C)C1(CC)C(=O)N=C(S)NC1=O (configuration not stated)
inactive: Potency [1] | outcome [15] | Potency [2] | Potency [3] | outcome [5] | Potency [6] | Potency [7] | Potency [8] | outcome [9] | max response [10] 1.79% | Potency [11] | Potency [12] | Potency [13] | Potency [14] | Potency [16]

CCOC(=O)C(Cl)Cc1cc(-n2nc(C)n(C(F)F)c2=O)c(F)cc1Cl (configuration not stated)
inactive: Potency [1] | outcome [17] | outcome [15] | Potency [2] | Potency [3] | Potency [4] | outcome [5] | Potency [6] | Potency [7] | max response [10] 2.36% | Potency [11] | Potency [12] | Potency [13] | Potency [14] | Potency [16]

CCc1ccc(C2CCNCC2)cc1
inactive: Potency [1] | outcome [17] | outcome [15] | Potency [2] | Potency [3] | outcome [5] | Potency [6] | Potency [7] | Potency [8] | outcome [9] | max response [10] 7.03% | Potency [11] | Potency [12] | Potency [13] | Potency [14] | Potency [16]

C=CC1(C)OC(=O)N(c2cc(Cl)cc(Cl)c2)C1=O (configuration not stated)
inactive: outcome [17] | outcome [15] | Potency [2] | Potency [3] | Potency [4] | outcome [5] | Potency [6] | Potency [7] | Potency [8] | outcome [9] | max response [10] -8.21% and -20% | Potency [11] | Potency [12] | Potency [13] | Potency [14] | Potency [16]

CC(C)(C)c1cc(O)ccc1O
inactive: Potency [1] | Potency [2] | Potency [3] | outcome [5] | Potency [6] | Potency [7] | outcome [9] | Potency [11] | Potency [12] | Potency [13] | Potency [14] | Potency [16]

O=[N+]([O-])CCO
inactive: outcome [17] | Potency [2] | Potency [18] | activity change, positive = activation [19] 1.1% | Potency [3] | Potency [4] | outcome [5] | Potency [6] | Potency [7] | outcome [9] | max response [10] 3.11% | Potency [11] | Potency [13]

Source: PubChem BioAssay (Tox21)
